# An excerpt weighted towards active compounds, which were near 2.3% of everything screened.
# LASV entry inh: qHTS for Inhibitors of binding or entry into cells for Lassa Virus; actives 1.2% (n = 300,000); Potency, µM (series often up to 37.9 µM), inactives show at the highest dose activity change, negative = inhibition, hits mostly inhibitors; Lassa virus pseudotype entry inhibition, cell reporter; calls by dose curve; tested in HEK293 cells; also: nearly all actives have a fitted effect of over 50% in size
# MARV entry inh: qHTS for inhibitors of binding or entry into cells for Marburg Virus | Marburg virus pseudotyped entry inhibition, cell reporter | Potency, µM (highest dose often 37.8 µM), for inactives: at the top dose activity change, negative = inhibition, most hits filed as inhibitors | actives 1.8% (n = 300,000) | AID 540276, 2011; calls by dose curve; tested in HEK293 cells
# AmpC inh detg: qHTS Inhibitors of AmpC Beta-Lactamase (assay with detergent); P00811; AmpC hydrolysis of nitrocefin, absorbance 480 nm, 0.01% Triton; Potency, µM (top dose mostly 114 µM), inactives show at the top dose activity change, negative = inhibition, most hits filed as inhibitors; actives 0.041% (n = 370,000);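 also: 0% = no-compound wells and -100% = no-enzyme wells; nearly all actives have a fitted effect of over 25% in size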
# Target sequence (P00811 whole entry, looked up): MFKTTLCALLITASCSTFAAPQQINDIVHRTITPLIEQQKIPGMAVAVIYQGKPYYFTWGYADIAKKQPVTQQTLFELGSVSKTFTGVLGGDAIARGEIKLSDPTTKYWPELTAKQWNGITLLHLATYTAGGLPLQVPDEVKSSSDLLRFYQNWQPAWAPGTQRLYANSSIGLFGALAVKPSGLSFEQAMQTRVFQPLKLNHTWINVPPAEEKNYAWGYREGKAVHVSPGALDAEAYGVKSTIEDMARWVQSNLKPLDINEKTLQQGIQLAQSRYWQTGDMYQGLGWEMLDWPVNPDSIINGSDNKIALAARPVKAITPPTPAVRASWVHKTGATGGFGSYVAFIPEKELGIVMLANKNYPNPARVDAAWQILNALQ
#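 20 mM phosphate pH 7.0 + 0.01% (detergent screen) or 0.0001% Triton X-100; 5.3 nM AmpC reagent; cpd preinc 15 min RT; nitrocefin (800 uM stock) to start; A480 q20 s × 4 min; Activity was normalised to no-enzyme and no-compound control wells.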
# AMA1 RON2 block: qHTS for Inhibitors of AMA1-RON; Towards Development of Antimalarial Drug Lead: Primary Screen. Potency, µM (series often up to 58.2 µM), for the others: at the top dose activity change, negative = inhibition, actives largely listed as inhibitors. AlphaScreen AMA1-biotinylated RON2 peptide binding. actives 0.2% (n = 360,000). Plasmodium falciparum AMA1 (3D7) - RON2 peptide interaction;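 also: 0% = vehicle wells and -100% = peptide control; nearly all actives have a fitted effect of over 45% in size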
#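 AMA1 (3D7) with his tag at 25 nM final met compounds first, then biotinylated RON2 peptide at 25 nM; detection used donor plus acceptor beads, 10 µg/mL apiece, read by AlphaScreen after 30 min at room temperature.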
# AmpC no deterg: qHTS Inhibitors of AmpC Beta-Lactamase (assay without detergent); AmpC nitrocefin hydrolysis, absorbance 480 nm, 0.0001% Triton; Potency, µM (doses to about 57.1 µM), for inactives: at the top dose activity change, negative = inhibition, most hits filed as inhibitors; actives 0.52% (n = 330,000); AID 485341, 2010;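 also: plate controls were no compound for no effect and no enzyme for full effect; nearly all actives have a fitted effect of over 20% in size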
#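 AmpC (5.3 nM in the dispensed reagent) in 20 mM phosphate pH 7.0 with 0.01% (detergent screen) or 0.0001% Triton X-100 was preincubated with compounds for 15 min at room temperature. Nitrocefin was then added from an 800 uM solution, and hydrolysis was followed at 480 nm.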
# The depositor's hits bear a star; ? = inconclusive; / = no result given; ! = not confirmed by another sample; [ ] = dose if it differs, or a comment. Unless noted, calls follow the shape of the dose curve; as a rule, active = well fitted curve in the direction sought with a large enough effect; inconclusive = small, poorly fitted or top-dose-only effect, or another doubt; inactive = no such curve, though single readings can be large; an effect the other way counts as inactive or inconclusive. Unless noted, % is scaled to controls: 0 for no effect and ±100 for the full control effect; potency is read from the fitted curve at half-maximal effect.
SMILES,LASV entry inh,MARV entry inh,AmpC inh detg,AMA1 RON2 block,AmpC no deterg
COC(=O)c1ccc(C(=O)OC)c(NC(=O)CN(c2ccccc2)S(=O)(=O)N(C)C)c1,10µM*!,?,7%,5%,100%
CC1=C(C(=O)Nc2cc(Cl)ccc2C)C2(CCCCC2)OC1=O,7%[46.1 µM],-3%[46.1 µM],-2%,/,/
COc1ccc(CCNC(=O)c2cc(-c3ccc(C)c(C)c3)nc3ccccc23)cc1OC,?,/,3%,/,/
N=c1cc(C2(O)CCCCC2)n2c(nc3ccccc32)s1,10µM*,5.8µM*,3%,18%,-22%
Cc1cc2c(=Cc3ccc(N(C)C)cc3)c3ccccc3n2[n+]1C,2.2µM*,?,/,?,/
COc1ccc(OC)c(NC(=O)CSc2ncnc3c2cnn3-c2ccccc2Cl)c1,?,1.8µM*,?,-9%,-3%
C=CCC12C=C(OC)C(=O)C(C1=O)C1c3ccccc3CC12 (configuration not stated),?,8%[14.2 µM],/,/,/
Cn1c2c(c(=O)n(C)c1=O)[C@](NC(=O)c1cccs1)(C(F)(F)F)C(=O)N2,/,14%,/,/,/
Cc1ccc(CNC(=O)c2sc3nc(C)cc(C)c3c2-n2cccc2)cc1,7%[46.1 µM],0%[46.1 µM],4%,/,/
CCN(CC)CCN1C(=O)C(O)=C(C(=O)c2cccs2)[C@@H]1c1ccccn1,/,14%,/,/,/
COc1ccc(Cl)cc1C(=O)NCC(c1ccco1)N1CCCC1 (configuration not stated),8%,?,3%,-10%,0.16µM*
Oc1ccccc1-c1cc(-c2ccccc2)no1,?,?,3%,0%,-24%
COc1ccc(-c2nnc(SCC(=O)Nc3cc(OC)ccc3OC)nc2-c2ccc(OC)cc2)cc1,-6%[46.1 µM],/,-1%,/,/
COc1ccc(N2CCN(CCCNC(=O)c3cnn(-c4ccc(C)cc4)c3-n3cccc3)CC2)cc1,10%[46.1 µM],/,25%,/,/
COc1ccc2[nH]c(=O)c(CN(Cc3cccs3)S(=O)(=O)c3cccc4nsnc34)cc2c1,?,16µM*!,1%,-3%,-19%
CCc1ccccc1NC(=O)C(=O)NCC(c1cccnc1)N1CCc2ccccc21 (configuration not stated),5%[46.1 µM],/,11%,/,/
N=C(N)SCc1ccccc1Cl,-8%,8.2µM*,1%,3%,-15%
CCOC(=O)[C@@H]1CSc2[nH]c(=O)sc2[C@@H]1c1ccccc1,/,-4%,/,/,/
CC(=O)c1cccc(NC(=O)C2=CC(c3ccc4c(c3)OCO4)=NS(=O)(=O)N2C)c1,?,?,-5%,-10%,10µM*
Cc1sc2ncnc(-n3nnc4ccccc43)c2c1C,/,/,0%,6%,-9%
COc1ccccc1C1=NNC(=Nc2cccc(S(=O)(=O)N(C)C)c2)SC1,?,7.1µM*,-1%,16%,101%
Cc1cccc(OCc2n(CC(=O)OC3CC(C)CCC3C(C)C)c3ccccc3[n+]2C)c1 (configuration not stated),?,2.5µM*,5%,-19%,204%
COCCOc1cc(NCc2ccccc2)c2ncn(C(C)C)c2c1,/,/,/,?,78%
COCCCNC1=C(Cl)C(=O)c2ccccc2C1=O,25%[46.1 µM],-22%[46.1 µM],-1%,10%,-13%
CCOC(=O)C1=C(NC(=S)NC(=O)c2ccccc2)c2ccccc2CC1(C)CC (configuration not stated),2.1µM*,5.8µM*,-11%,43%,-21%
SMILES,LASV entry inh,MARV entry inh,AmpC inh detg,AMA1 RON2 block,AmpC no deterg
CC(C)N(C(=O)CCl)c1ccccc1,/,/,/,4%,/
CC[C@@H]1CN2CCc3cc(OC)c(OC)cc3[C@H]2C[C@@H]1C[C@H]1NCCc2cc(OC)c(OC)cc21,/,0.33µM*,/,/,/
Cc1cccc(NCC(=O)N/N=C\c2ccc[nH]2)c1,?,7.1µM*,-8%,91%,-20%
CC(=O)N1CCc2cc(Br)cc(S(=O)(=O)NCCc3cccc(C)c3)c21,-14%[46.1 µM],/,4%,/,/
COc1ccc2ncn(-c3ccccc3)c2c1,-6%,-19%,-2%,-4%,-5%
COc1cc(NC(=O)c2cccs2)c(C(=O)OCC(=O)c2cc(C)n(-c3ccc(F)cc3)c2C)cc1OC,?,?,?,12%,-27%
CCCCn1c(C)cc2c(c1=O)[C@H]1O[C@](CCCC)(Cc3cc(C#N)ccc31)O2,?,-18%[14.2 µM],/,/,/
COc1cc(OC)c(OC)cc1/C=N/N(C)c1ccccc1,1%,?,-10%,32µM*,96%
Cc1cc(C)c2nc(NNC(=O)c3ccc(S(=O)(=O)N4CCc5ccccc5C4)cc3)sc2c1,16µM*,?,4%,41%,-36%
c1ccc(N(c2ccccc2)c2nc(N3CCCC3)nc(-n3ccnc3)n2)cc1,1.6µM*,?,0%,-3%,18%
COc1ccc(/C=N/Nc2cc(C)nc3ccc(Br)cc23)cc1,?,4.5µM*,-1%,?,6%
COCCNC(=S)Nc1ccc(N2CCOCC2)c(S(=O)(=O)Nc2ccccc2OC)c1,/,/,-1%,0%,10µM*
Cc1ccc(C)c(NC(=O)c2cnc3sc(N4CCOCC4)nn3c2=O)c1,10%[46.1 µM],/,-6%,/,/
CC(C)OC(=O)c1ccc(NCc2cc(O)ccc2O)cc1,13µM*,2µM*,/,-16%,/
C=CCNc1nc(NCc2ccc(N(C)C)cc2)c2sc(-c3ccccc3)cc2n1,/,/,/,2.8µM*,/
CC(C)(C)SCCNC(=O)c1ccccc1,?,-4%,1%,7%,-2%
CC(=O)Oc1c(I)cc(I)cc1C(=O)Nc1ccc(Cl)cc1,13µM*,?,9%,-2%,-53%
CCc1ccc(C(=O)c2cn(Cc3ccccc3)c3cc(OC)c(OC)cc3c2=O)cc1,-7%[46.1 µM],?,-20%,/,/
